The results in this text go back to PubChem BioAssay (NCATS).

Each structure is given as a SMILES string. Inconclusive results are not listed. A call without a number means that no potency is given here. The source made the active and inactive calls. Calls follow the shape of the dose curve; as a rule, active = well fitted cell-killing curve with a large enough effect; inconclusive = small, poorly fitted or top-dose-only effect, or effect the other way; inactive = no such curve, though single readings can be large or run the other way.
Potency is read from the fitted curve at half-maximal effect.

This test in a line: Quantitative High-Throughput drug screen in 47 multiple myeloma cell lines against the NCATS MIPE library collection: MM1R_ATCC cell viability assay (AID 1918981). Also: nearly all actives have a fitted effect of over 35% in size. Conditions: MM1R multiple myeloma cells, CellTiter-Glo viability, 48 h; series mostly up to 45.8 µM. A digest of the protocol:
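Inhibition of viability over 48 h was scored by ATP content (CellTiter-Glo) in 500-cell wells. Zero and full viability were defined by media-only and DMSO-only wells.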
On the technique in general: Cellular ATP, detected with luciferase, serves as a proxy for viable cell number.
Consider `CC(C)[C@H](N)C(=O)OCCOCn1cnc2c(=O)[nH]c(N)nc21`, for which the Potency entry was “inactive”. The value for `C=CCc1cc(OC)c(O)c(C(=O)NCCO)c1` was “inactive”; that for `Nc1cc(C(Cl)=C(Cl)Cl)c(S(N)(=O)=O)cc1S(N)(=O)=O` was “inactive”; that for `CC(=O)O[C@H]1C(=O)[C@@]2(C)C([C@H](OC(=O)c3ccccc3)[C@]3(O)C[C@H](OC(=O)[C@H](O)[C@@H](NC(=O)c4ccccc4)c4ccccc4)C(C)=C1C3(C)C)[C@]1(OC(C)=O)CO[C@@H]1C[C@@H]2O` (some centres undefined) was “inactive”. `COc1cc(OC)c(C(=O)CCCN2CCCC2)c(OC)c1`: the Potency result is “inactive”. With `CN1C(C(=O)Nc2ccccn2)=C(O)c2sccc2S1(=O)=O`, the Potency entry was “inactive”. The same measure for `CC1(C)CCC(C)(C)c2cc(NC(=O)c3ccc(C(=O)O)cc3)ccc21`: 13.2 µM (active); for `COc1cc2nc(N3CCN(C(=O)C4CCCO4)CC3)nc(N)c2cc1OC` (centres undefined): “inactive”; for `C[C@@H](N)C1CCC(C(=O)Nc2ccncc2)CC1` (some centres undefined): “inactive”.

For the compound `COc1cc(Nc2c(C#N)cnc3cc(OCCCN4CCN(C)CC4)c(OC)cc23)c(Cl)cc1Cl`, the Potency is 18.7 µM (active).

Regarding `CCN(CC)C(=S)SSC(=S)N(CC)CC`, the Potency is 0.0093 µM (active).

On to `COc1cc(C(C)=O)ccc1OCCCN1CCC(c2noc3cc(F)ccc23)CC1`, for which the Potency was 16.6 µM (active).

For `CC(=O)N1CCN(c2ccc(OC[C@H]3CO[C@](Cn4ccnc4)(c4ccc(Cl)cc4Cl)O3)cc2)CC1`, the Potency is 11.8 µM (active). For the compound `CCCOc1ccc2nc(NC(=O)OC)[nH]c2c1`, the Potency is 0.0083 µM (active). Take `COc1ccc2cc([C@H](C)C(=O)O)ccc2c1`: the Potency result was “inactive”.

For `CC(=O)NC[C@H]1CN(c2ccc(N3CCOCC3)c(F)c2)C(=O)O1`, the Potency entry was “inactive”.

For the compound `CS(=O)(=O)OCCCCOS(C)(=O)=O`, the Potency is 3.72 µM (active).

For `CC(C)C[C@H](NC(=O)[C@H](Cc1ccccc1)NC(=O)c1cnccn1)B(O)O`, the Potency was 0.0047 µM (active). Take `CCCCC(CC)COC(=O)C(C#N)=C(c1ccccc1)c1ccccc1` (centres undefined): the Potency entry was “inactive”. The value for `CN1CCC(=C2c3ccccc3CCc3sccc32)CC1` was “inactive”.

As for `Cc1ccc(NC(=O)c2ccc(CN3CCN(C)CC3)cc2)cc1Nc1nccc(-c2cccnc2)n1`, the Potency entry was “inactive”. The value for `N[C@@H](Cc1cc(I)c(Oc2cc(I)c(O)c(I)c2)c(I)c1)C(=O)O` was “inactive”; that for `CN(C)C(=O)[C@H](O)[C@H](Cc1ccccc1)NC(=O)c1cc2cc(Cl)ccc2[nH]1` was 13.2 µM (active); that for `O=C(O)c1cc(=O)c2c(OCC(O)COc3cccc4oc(C(=O)O)cc(=O)c34)cccc2o1` was “inactive”.
